{"source": "PubChem BioAssay (NCATS)", "note": "“And” between values parts separate entries of the source, which are not always exact repeats. Identical values can stand only once. Records with an inconclusive call do not appear. A number with no mark means an inactive call. The source made the active and inactive calls. Calls come from the whole dose curve; as a rule, active = well fitted activation curve with a large enough effect; inconclusive = small, poorly fitted or top-dose-only effect; inactive = no such curve, though single readings can be large or run the other way. Potency is the fitted concentration of half-maximal effect."}
{"biological_target": "Cellular tumor antigen p53 (Homo sapiens) (UniProt P04637)", "sequence (P04637 whole entry, looked up)": "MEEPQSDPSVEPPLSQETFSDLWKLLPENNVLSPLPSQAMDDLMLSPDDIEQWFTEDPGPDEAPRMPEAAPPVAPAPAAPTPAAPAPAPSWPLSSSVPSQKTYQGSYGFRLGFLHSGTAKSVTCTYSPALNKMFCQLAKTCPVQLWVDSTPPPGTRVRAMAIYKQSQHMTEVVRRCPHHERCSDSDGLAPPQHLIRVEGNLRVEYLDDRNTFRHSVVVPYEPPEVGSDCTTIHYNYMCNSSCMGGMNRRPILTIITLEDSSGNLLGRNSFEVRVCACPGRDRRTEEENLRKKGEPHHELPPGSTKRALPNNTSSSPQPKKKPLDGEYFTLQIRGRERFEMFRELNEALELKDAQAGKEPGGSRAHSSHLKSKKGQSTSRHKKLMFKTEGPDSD", "test": "Primary qHTS for small molecule compounds that upregulate eGFP-tagged delta133p53alpha (in N-terminal) cells. (AID 2060322); note: nearly all actives have a fitted effect of over 75% in size;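 for activation: series mostly up to about 56 µM; 0% = DMSO vehicle and 100% = reference activator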", "settings": "NCI-H358 eGFP-delta133p53alpha fluorescence, 24 h; activation: active compounds read high", "procedure,_shortened": "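NCI-H358 cells pre-induced 24 h with 10 ng/ml doxycycline to express N-terminal eGFP-delta133p53alpha, then dosed 24 h at 37C without doxycycline; fixed, Hoechst-stained, GFP intensity by laser scanning cytometry, normalized to DMSO (0%) and 57.5 uM 5-azacytidine (100%).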"}
{"smiles": "COc1cccc2c1[C@]13CCN(CC4CC4)[C@H](C2)[C@]1(OC)CCC(=O)C3", "activation": "-12%"}
{"smiles": "NC(=O)OCCCc1ccccc1", "activation": "-0.565%"}
{"smiles": "CC(C)(O)C=CC(=O)[C@](C)(O)[C@H]1[C@H](O)C[C@]2(C)[C@@H]3CC=C4[C@@H](C=C(O)C(=O)C4(C)C)[C@]3(C)C(=O)C[C@@]12C", "Potency": "34.3 µM (active)"}
{"smiles": "CC(C)(C)CC(C)(C)c1ccc(O)cc1", "Potency": "28.2 µM (active) and 30.9 µM (active)"}
{"smiles": "COc1ccc(CC2NCCc3cc(OC)c(OC)cc32)cc1OC", "note": "(stereo not given)", "activation": "-6.46%"}
{"smiles": "CCN(CCO)CCn1c(Cc2ccccc2)nc2c1c(=O)n(C)c(=O)n2C", "activation": "16.7%"}
{"smiles": "COc1ccc2c(c1)[C@]13CCCCC1C(C2)N(C)CC3", "note": "(stereo not given in full)", "activation": "8.01%"}
{"smiles": "CCCCCCC(=O)CCCCCC/C=C/C[C@@H](O)[C@H](O)[C@@](N)(CO)C(=O)O", "activation": "5.86%"}
{"smiles": "NP(N)(=O)NC(=O)c1ccc(F)cc1", "activation": "-15.1%"}
{"smiles": "CCN[C@@H](C)Cc1ccccc1", "activation": "-10.7%"}
{"smiles": "O=C(CCCCl)c1ccc(F)cc1", "activation": "-10.9%"}
{"smiles": "COCC(=O)N(c1c(C)cccc1C)C(C)C(=O)OC", "note": "(stereo not given)", "activation": "18.6%"}
{"smiles": "COc1ccc(Cc2nccc3cc(OC)c(OC)cc23)cc1OC", "activation": "-17.6% and 20.4% and -35.4%"}
{"smiles": "NC(=O)c1cc([N+](=O)[O-])cc([N+](=O)[O-])c1", "activation": "0.837%"}
{"smiles": "CN1CCN(C(=O)O[C@H]2c3nccnc3C(=O)N2c2ccc(Cl)cn2)CC1", "activation": "11.9% and -19.6%"}
{"smiles": "C=C1C[C@H]2[C@H]3CCC(=O)[C@@]3(C)CC[C@@H]2[C@@]2(C)C=CC(=O)C=C12", "activation": "3.97%"}
{"smiles": "[N-]=[N+]=CC(=O)OC[C@H](N)C(=O)O", "activation": "5.02%"}
{"smiles": "CCO/N=C(\\CC)C1=C(O)CC(c2c(C)cc(C)cc2C)CC1=O", "note": "(stereo not given)", "activation": "16.7%"}
{"smiles": "Nc1ccc(Cl)cc1", "activation": "-6.21%"}
{"smiles": "OC(O)C(Cl)(Cl)Cl", "activation": "-29.9%"}
{"smiles": "C[C@@H]1CC[C@@]2(OC1)O[C@H]1C[C@H]3[C@@H]4CC=C5C[C@@H](O[C@@H]6O[C@H](CO)[C@@H](O[C@@H]7O[C@@H](C)[C@H](O)[C@@H](O)[C@@H]7O)[C@H](O)[C@@H]6O[C@@H]6O[C@@H](C)[C@H](O)[C@@H](O)[C@@H]6O)CC[C@]5(C)[C@@H]4CC[C@]3(C)[C@@H]1[C@H]2C", "activation": "15.2%"}
{"smiles": "Oc1cc(Cl)ccc1Oc1ccc(Cl)cc1Cl", "Potency": "51.4 µM (active)"}
{"smiles": "CCN(CC)CCc1c[nH]c2ccccc12", "activation": "-8.47%"}
{"smiles": "C[C@@H]1[C@@H](CC(C[C@H]2O[C@@H]3O[C@]4(C)CC[C@@H]5[C@H](C)CC[C@@H]([C@H]2C)[C@@]35OO4)C[S+](=O)([O-])c2ccc(COC(=O)N(C)C)cc2)O[C@@H]2O[C@]3(C)CC[C@H]4[C@H](C)CC[C@@H]1[C@@]24OO3", "note": "(stereo not given in full)", "activation": "8.23%"}
{"smiles": "Cc1ncc2n1-c1ccc(Cl)cc1C(c1ccccc1F)=NC2", "activation": "-27.7%"}
{"smiles": "CCCOC(=O)c1cncn1C(C)c1ccccc1", "note": "(stereo not given)", "activation": "17.5%"}
{"smiles": "COc1cc(CCN)cc(OC)c1OC", "activation": "-6.21%"}
{"smiles": "Cc1ccc(-c2nc3ccc(C)cn3c2CC(=O)N(C)C)cc1", "activation": "-32.2%"}
{"smiles": "CCN(CC)CCN1C(=O)CN=C(c2ccccc2F)c2cc(Cl)ccc21", "activation": "11.9%"}
{"smiles": "NCc1cccnc1", "activation": "6.21%"}
{"smiles": "CC[n+]1c(-c2ccccc2)c2cc(N)ccc2c2ccc(N)cc21", "Potency": "19.5 µM (active)"}
{"smiles": "C[C@]12CC[C@@H]3c4ccc(OC(=O)N(CCCl)CCCl)cc4CC[C@H]3[C@@H]1CC[C@@H]2O", "activation": "11.9%"}
{"smiles": "CC(Cc1ccccc1)NCc1ccccc1Cl", "note": "(stereo not given)", "activation": "16.4%"}
{"smiles": "CC(C)(C)[C@]1(O)C[C@@H]2OC(=O)C[C@@]23C(=O)O[C@@H]2OC(=O)[C@H](O)C213", "note": "(stereo not given in full)", "activation": "7.05%"}
{"smiles": "CC(=O)[O][Hg][c]1ccccc1", "Potency": "8.71 µM (active)"}
{"smiles": "C1CN2CCC1CC2", "activation": "-19.2%"}
{"smiles": "CC(C)NCC(O)c1ccc(N)c(C#N)c1", "note": "(stereo not given)", "activation": "1.69%"}
{"smiles": "C[C@H]([C@H](O)CCC(C)(C)O)[C@H]1CC[C@@]2(O)C3=CC(=O)[C@@H]4C[C@@H](O)[C@@H](O)C[C@]4(C)[C@@H]3CC[C@]12C", "activation": "-1.72%"}
{"smiles": "C[C@]12CC[C@H]3[C@@H](CC=C4C[C@@H](O)CC[C@@]43C)[C@@H]1CC[C@@H]2O", "activation": "-16.7%"}
{"smiles": "C[C@]12COC(=O)C[C@@H]1CC[C@@H]1[C@H]2CC[C@@]2(C)[C@H]1CC[C@]2(C)O", "activation": "-15.3%"}
